# According to the supplement of paper PMC6555819:
# Test system: VDR:RXRa (NR concentration 270 nM, RXRa partner concentration 90 nM)
# Experiment: PBM binding z-score (relative to random genomic background probes); higher = stronger binding; sequences stand for … in GC…GCGATTGACAGCGTAGAATGAAGG
# Description: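 Protein-binding microarray (Agilent 4x180K custom design, double-stranded 60-nt probes: 5' GC cap, 34-nt variable region, 24-nt constant primer region; full probe sequence given). Purified or IVT nuclear receptor:RXRα heterodimers (3:1 NR:RXRα, mostly 270:90 nM) or homodimers were incubated for 1 h in PBS with 2% milk and no ligand, then detected with Alexa488 antibodies. Fluorescence from o1-orientation probes (~5 replicates averaged) was converted to z-scores against 500 random hg19 background probes. Variable regions are seed direct-repeat (DR0–DR5) sites, all their single-nucleotide variants and half-site ablations.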
row,Sequence,PBM binding z-score
1,AGAATGTGGTTAAGATCAGGGAAACAGAATACAT,-0.0223
2,CCTACTGGGCTAAGGTCATTGATCAGTCAAAGCA,3.39
3,CCTACTGGGCCAAGGGCATTGATCAGTCAAAGCA,-0.469
4,TCATATAGGTAAAACGTGAAAGTCGGTGTGGTAA,0.783
5,CAAACTAGGGCAAGGTCAAAGTCGGTTTGTGCCA,4.44
6,TCTAGTTGGTCAAAGGTCAGACACTCGAAATGCG,4.09
7,AATACAGGGTCACTCGGCCAGAGTAGGTACGAAT,4.3
8,CCGACTGGTGCAAAGGTTACCATACTCAGTACGA,1.74
9,ACTAGCTGGCCAAGTTTGGGTCACTCAAACAAAG,0.228
10,GCGAGTTGGTCAGTAAAAGGTCACACACCGGTCG,4.33
11,AGAATTAGGTTATTAAGATCAGGGAATTGCGGTC,0.835
12,TCTATTAGTTGAAGGGCTACCGACGAGTCCGTTT,0.745
13,GCTCGGAGGACAAGGTCAGAACTTTGTCCGTAGA,1.37
14,GCTGCTAGGTGAGGTTGGTCAGCTAACGGGTACG,-0.472
15,CCAGACAGGTGAGACGGTAACTCAGCCTCGATTA,-0.29
16,TCTAGCAGGCCAGAGGCTCACTCAAGAGGTACGG,-0.485
17,TCACCAAGGTGAAGGTCGTTGATCCCTCTGTAGA,1.34
18,AGTAGTTGGTCAGCTGAGGTCACACACAATTCGG,4.43
19,GTACCAAGGTGAATAGGTCGTTGCTGAGTAGGCG,0.644
20,ACGGACAGGTGAGTGAAGGTAACTCAGCTGGACG,-0.381

row,Sequence,PBM binding z-score
1,TAGGCTAGGTCATGGGCCAGTATACCACGCGAAC,1.98
2,CCGTACGGGTCACTCCAGGTTATAGCATCGGAGT,4.39
3,TAGCCTAGGTCATGGGACAGTATACCACGCGAAC,2.17
4,TCTTGTAGATCGAGCAGGTTAAGAAAGCCTGAGT,-0.0222
5,ACTCTTAGTTGAGACGAGGGCAACCGATAGGTTG,0.492
6,CGAACTGGGTCATCCAGGACAGTGAATACATTGA,4.54
7,TAGCCTAGGTCATCGGCCAGTATACCACGCGAAC,2.15
8,TCTTGTAGATCAGGCAGGTTAAGAAAGCCTGAGT,0.268
9,TAGCCTACGTCATGCGGGCCAGTATAGTGTCGGC,-0.879
10,TCTTGTAGATCAATAGAGGTGAAGAAAGTGCGCT,0.991
11,AGAGTGAGGTTATTAAGATCAGGGAATTGCGGTC,2.49
12,TCTATTTGGTCACGGAGGTCACACACGACGGGTA,5.87
13,ACTAGCAGGCTAAGTTTGGGTCACTCAAACAAAG,0.216
14,CGAACTAGGTCATCCAGGACAGTGCATACATTGA,4.69
15,CGTCAAAGTTCCAGGTAACGTAACAGAAAGCAGC,-0.14
16,CGTCAAAGTTCAACGTAACGTAACAGAAAGCAGC,3.97
17,CCTAGCAGGCCAGGGTTACTCAAGCATTTCGCTT,-0.412
18,TAATATAGGTAAACAGGTGAAAGTCCGTAAGTTA,1.19
19,CCTATTAGTTGACCATAAGGGCATCCGAAGCTCG,0.862
20,TCTTATAGGTAAAGGTGAAAGTCGAACGATATGA,1.25
